Screening data: PubChem, The Scripps Research Institute Molecular Screening Center
MsrA act: activates bovine MsrA enzyme; purified bovine MsrA, absorbance read-out; activation, % at 10.6 µM; 360,000 tested, 0.3% active; AID 602163; in the data active = activation above about 7.5%;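 also: 0% = vehicle and 100% = reference activator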
rCAG RNA binder: r(CAG) repeat RNA binding. inhibition, % at 3 µM. 370,000 tested, 1.3% active. TO-PRO-1 dye displacement fluorescence;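 active = inhibition above the plate cutoff, the mean of all test compounds on that plate plus 3 SD, cut at about 35% in these data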;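 also: 0% = DMSO alone and 100% = 100 µM mitoxantrone as full dye displacement; higher means more dye released from RNA so lower well fluorescence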
HGIII-sPLA2 inh: Inhibits HGIII-sPLA2 liposome hydrolysis, primary screen; inhibition, % at 12.2 µM; QFRET BODIPY PC-A2 liposome hydrolysis, fluorescence; AID 743126; 370,000 tested, 0.56% active; Q9NZ20;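 active = inhibition above mean plus 3 SD of compounds lying within the high and low control bounds, cut at about 19% in these data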;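 also: 0% = median of test compound wells and 100% = no enzyme DMSO wells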
Target sequence (Q9NZ20 whole entry, looked up): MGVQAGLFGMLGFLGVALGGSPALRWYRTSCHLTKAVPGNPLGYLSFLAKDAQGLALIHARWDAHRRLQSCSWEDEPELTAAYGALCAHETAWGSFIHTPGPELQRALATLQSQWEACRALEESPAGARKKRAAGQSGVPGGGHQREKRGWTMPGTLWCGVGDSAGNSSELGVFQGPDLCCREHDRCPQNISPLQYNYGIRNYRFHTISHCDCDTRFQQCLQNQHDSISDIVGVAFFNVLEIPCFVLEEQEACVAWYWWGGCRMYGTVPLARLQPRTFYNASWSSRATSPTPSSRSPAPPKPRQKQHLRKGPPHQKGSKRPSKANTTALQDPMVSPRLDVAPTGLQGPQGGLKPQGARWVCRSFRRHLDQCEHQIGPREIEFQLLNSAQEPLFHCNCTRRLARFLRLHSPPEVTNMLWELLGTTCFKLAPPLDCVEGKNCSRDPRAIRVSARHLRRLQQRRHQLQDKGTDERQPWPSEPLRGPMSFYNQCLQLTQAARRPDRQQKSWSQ
PG9 binder: PG9 antibody binding by small molecule; TR-FRET gp120-PG9 antibody binding; inhibition, % at 6.7 µM; 360,000 tested, 0.43% active; in the data active = inhibition above about 8.5%
MsrA inhibitor: inhibitors of bovine MsrA. inhibition, % at 15.5 µM. purified bovine MsrA, absorbance read-out. 360,000 tested, 0.75% active; in the data active = inhibition above about 4.5%;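 also: 0% = vehicle wells with enzyme and 100% = reference inhibitor wells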
rCAG bind conf: r(CAG) RNA repeat binding, confirmation; TO-PRO-1 dye displacement fluorescence; 4,300 tested, 70% active; inhibition, % at 3 µM; shares compounds with rCAG RNA binder;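 active = inhibition above a per-plate cutoff, the mean inhibition of sample wells plus 3 SD, cut at about 35% in these data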;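 also: loss of TO-PRO-1 fluorescence as compound displaces dye from 1x1 AA loop RNA; 0% = DMSO only wells and 100% = 100 µM mitoxantrone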
DNA CAG counter: DNA CAG dye complex inhibition counter-screen; 4,300 tested, 94% active; AID 652068; shares compounds with rCAG RNA binder; inhibition, % at 3 µM; d(CAG) DNA oligo TO-PRO-1 dye displacement, fluorescence;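 active = inhibition above its plate's cutoff, the mean test-well inhibition plus 3 SD, cut at about 4.8% in these data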;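 also: 0% = DNA dye mix with DMSO and 100% = 100 µM mitoxantrone; hits displace the dye from DNA and so lower well fluorescence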
An asterisk follows results filed as active; . = no result given. An excerpt weighted towards active compounds, which were near 3.2% of everything screened.

SMILES | MsrA act | rCAG RNA binder | HGIII-sPLA2 inh | PG9 binder | MsrA inhibitor | rCAG bind conf | DNA CAG counter
COC(=O)c1sc(-c2ccc(C(C)(C)C)cc2)cc1NC(=O)c1ccccc1C(=O)O | -2 | 70* | -15 | 0 | -1 | 83* | 46*
CCCCCc1cccc2[nH]cc(-c3ccccc3)c12 | . | 4 | -8 | . | . | . | .
CCOC(=O)C1=C(O)/C(=C/c2ccc(CNC(=O)C(=O)Nc3ccc(C)cc3)o2)N=C1C | -4 | 49* | -4 | 0 | 1 | 23 | 11*
O=C(CSc1n[nH]c(-c2ccc(S(=O)(=O)N3CCCCC3)cc2)n1)Nc1nccs1 | 0 | 39* | -45 | 0 | -1 | 36* | 9.0*
CN(C)c1ccc(N=Nc2ccc(S(=O)(=O)O)cc2)c2ccccc12 | -10 | 77* | -40 | -5 | 2 | 59* | 24*
Cc1ccc(-n2c(SCC(=O)Nc3ccccc3-c3ccccc3)nnc2-c2cccnc2)cc1 | . | 5 | -6 | . | . | . | .
Cc1ccc(-c2cc(C(=O)Nc3ccc(S(=O)(=O)Nc4nc(C)cc(C)n4)cc3)c3ccccc3n2)cc1 | -5 | 8 | 9 | 2 | 1 | . | .
CCCCCCCCCCCCCCCCCCNc1ccn(C2OC(COP(=O)(O)OCC3OC(n4cc(F)c(=O)[nH]c4=O)CC3O)C(O)C2O)c(=O)n1 (stereo not given) | -1 | 55* | -97 | -1 | -1 | 61* | 36*
Cc1ccc(/C=N/n2c(-c3ccncc3)n[nH]c2=S)o1 | 0 | 0 | 10 | 0 | 1 | . | .
O=C(CSC1=NS(=O)(=O)c2cc(Cl)ccc2N1)Nc1cccc(F)c1 | -3 | 60* | -69 | 0 | 0 | 42* | 12*
COC(=O)[C@]12C[C@H](CC(=O)N3CCN(C(=O)C4CC4)CC3)C(=O)N(Cc3cccc4ccccc34)C1=C[C@H](C(C)C)O[C@@H]2C1CC1 | . | 8 | -7 | . | . | . | .
CN(N=Cc1cccc2cccnc12)c1ccc([N+](=O)[O-])cc1[N+](=O)[O-] | -2 | 0 | -2 | -2 | 1 | . | .
CC(=O)Nc1ccc(S(=O)(=O)Nc2nc3ccccc3nc2Nc2ccc(O)c(C(=O)O)c2)cc1 | -10 | 46* | -20 | -3 | 0 | 25 | 4
CCOC(=O)C1=C(O)/C(=C\c2ccc(CNS(=O)(=O)c3ccc(Br)cc3)o2)N=C1C | -5 | 37* | -20 | -8 | 1 | 43* | 16*
COc1ccccc1Cc1c(-c2ccc(OC)c(OC)c2)nc2ccc(Br)cn12 | -1 | 24 | 10 | 0 | 2 | . | .
O=C(O)c1ccc([N+](=O)[O-])cc1 | -3 | 1 | -4 | -3 | 1 | . | .
CC(C)(Oc1ccc(Cl)cc1)C(=O)NC1=NN(c2ccccc2)C(=O)C1 | -10 | 74* | -16 | -2 | 0 | 27 | 12*
Cc1cccc(S(=O)(=O)NC(=O)C2(C)CCN2C(=O)C2(c3ccc(Cl)cc3)CC2)c1 (stereo not given) | -1 | 32 | -2 | 0 | 0 | . | .
CCOc1ccccc1NC(=O)c1cc2c(C)nn(-c3ccccc3)c2s1 | . | 5 | 6 | . | . | . | .
COc1ccc(-c2csc(NC(=O)Cc3cccc4ccccc34)c2C(=O)O)cc1 | -2 | 61* | -28 | -2 | 0 | 54* | 17*
O=C(NCCCN1CCOCC1)C1Nc2ccc(OC(F)(F)F)cc2C2C=CCC12 (stereo not given) | -2 | 6 | -6 | 1 | 0 | . | .
O=C(Cn1cc(COc2ccc(-n3cccc3)cc2)nn1)NS(=O)(=O)c1ccccc1C(F)(F)F | -3 | 64* | -36 | 0 | -2 | 65* | 18*
CCOC(=O)C1=C(CC)Nc2ccccc2N/C1=N\S(=O)(=O)c1ccc(C(=O)OCC)cc1 | -7 | 41* | -29 | -1 | 2 | 40* | 9.1*
CCCCC(=O)NC(c1ccc(Cl)cc1)c1ccc2cccnc2c1O (stereo not given) | -3 | 0 | 16 | -2 | 0 | . | .
CCOc1ccc(C=Nn2c(-c3cccc(OC(C)C)c3)n[nH]c2=S)cc1 | . | 44* | -9 | . | . | 46* | 11*
SMILES | MsrA act | rCAG RNA binder | HGIII-sPLA2 inh | PG9 binder | MsrA inhibitor | rCAG bind conf | DNA CAG counter
CCCCOCCCNC(=O)C[C@@H]1C[C@]2(C(=O)OCC)CCC3=C2N(CCC3)C1=O | . | -3 | 1 | . | . | . | .
N#Cc1cc(F)cc(OC[C@@H](O)CN2CCC(C(O)(c3ccccc3)c3ccccc3)CC2)c1 | . | -3 | -25 | . | . | . | .
NS(=O)(=O)c1ccc(NC(=S)NC(=O)c2ccc(Br)o2)cc1 | -8 | -1 | 13 | -3 | 1 | . | .
COc1ccc(N(CC(=O)Nc2cccc(C(F)(F)F)c2)S(=O)(=O)c2c(C)[nH]c(=O)[nH]c2=O)cc1 | -3 | 37* | -29 | 0 | 0 | 33 | 8.3*
O=C(O)c1ccc(N/N=C/C2=C(N3CCOCC3)C(=C\c3ccccc3)/CC2)cc1 | -10 | 72* | -19 | -3 | 2 | 75* | 36*
O=C(O)c1ccc(NS(=O)(=O)c2ccc(Cl)c(C(=O)Nc3ccccc3)c2)cc1 | -4 | 3 | -1 | -2 | 0 | . | .
Cc1ccc(S(=O)(=O)Nc2ccc3cn[nH]c3c2)cc1C | -12 | 6 | -46 | -1 | 0 | . | .
C#CCNC(=O)C[C@H]1C[C@@]2(C(=O)OC)C(=C[C@H](C(C)C)O[C@@H]2C2CC2)N(CCCCCCCC)C1=O | . | 2 | -1 | . | . | . | .
COc1ccc(S(=O)(=O)/N=C2/NC(=O)/C(=C\c3ccco3)S2)cc1 | -5 | 65* | -15 | -1 | 4 | 44* | 12*
O=C(C1CCCN1S(=O)(=O)c1cccc2ccccc12)N1CCN(c2ccccc2)CC1 (stereo not given) | . | 3 | -11 | . | . | . | .
Cc1ccc(S(=O)(=O)N2CCN(C(=O)N3CCOCC3)C2C(C)C)cc1 (stereo not given) | -2 | -5 | 4 | 0 | 2 | . | .
O=C(O)c1cccc(NC(=S)NC(NC(=O)c2cccc([N+](=O)[O-])c2)C(Cl)(Cl)Cl)c1 (stereo not given) | -6 | 53* | -36 | 1 | 2 | 30 | 8.7*
Cc1ccc(-c2nc(Nc3cccc(O)c3)c3ccccc3n2)cc1 | -1 | 37* | -43 | -3 | 2 | 32 | 10*
COC(=O)C1=C(O)/C(=C\c2ccc(CNS(=O)(=O)c3ccc(Cl)cc3)o2)N=C1C | -15 | 37* | -22 | -6 | 2 | 42* | 15*
Cc1ccc(CSc2nnc(SCC(=O)N/N=C/c3ccc(C(=O)O)cc3)s2)cc1 | 0 | 43* | 4 | 0 | 1 | 41* | 11*
Cc1cc(OCC(=O)N[C@@H](CSCc2ccccc2)C(=O)O)c2c(C)c(C)c(=O)oc2c1 | -7 | 49* | -10 | -3 | 1 | 54* | 13*
O=S(=O)(Nc1ncnc2c1oc1ccccc12)c1ccc(Cl)s1 | 0 | 36* | -11 | -2 | -1 | 17 | 3
Cc1c(OCC(=O)NC(Cc2ccc(Cl)cc2)C(=O)O)ccc2c1oc(=O)c1ccccc12 (stereo not given) | -3 | 13 | -3 | -1 | 0 | . | .
CCOC(=O)c1sc2nc3c(SCCC#N)cc(C(=O)c4cc(F)ccc4O)cn3c(=O)c2c1C | -4 | 9 | 2 | 0 | -2 | . | .
